Screen size: about 410,000 compounds; about 5,100 (1.2%) were called active. About 8% were inconclusive and are not listed. The sample holds actives, similar compounds and a random draw of the others, so the mix is not that of the screen. The call rests on the fitted dose curve; tested in HEK293T cells.
Test: High Throughput Screening for Foot and Mouth Disease Virus Antivirals; further: read-out not given here; nearly all actives have a fitted effect of over 45% in size
Settings: FMDV antiviral cell-based qHTS; series mostly up to 57.9 µM; activity change, negative = inhibition: at the top concentration
On the % scale 0 is the no-effect control and ±100 the full control effect; potency means the concentration at half of the fitted maximal effect.

| SMILES | activity change, negative = inhibition | Potency |
| --- | --- | --- |
| COc1ccccc1C(=O)N[C@@H]1c2ccccc2C2(CCN(Cc3nc(C(C)C)cs3)CC2)[C@H]1O |  | 11.2 µM (active) |
| CCC(C(=O)Nc1cccc(-c2nc3cccnc3s2)c1C)c1ccccc1 (centres undefined) | -3.42% (inactive) |  |
| COc1ccc(NC(=O)N2CC3(CCN(C(=O)c4cccn4C)CC3)C2)cc1 | -0.131% (inactive) |  |
| Cc1cccc(CNC(=O)c2cnn(-c3nccc(-c4ccccc4F)n3)c2C2CC2)n1 | -10.1% (inactive) |  |
| COc1ccc(C(=O)Nc2ccccc2C(=O)N/N=C/c2ccc(O)c(OC)c2)cc1 |  | 3.98 µM (active) |
| CCc1ccc(-c2nn(-c3ccccc3C)cc2C(=O)N2CCN(C3CCS(=O)(=O)C3)CC2)cc1 (centres undefined) | -4.39% (inactive) |  |
| Cc1ccc(NC(=O)c2ccc(CN3CC(=O)N4CCCCC4C3=O)cc2)c(Cl)c1 (centres undefined) | 19.8% (inactive) |  |
| COC1=C[C@]23CCCN2CCc2cc4c(cc2[C@@H]3[C@@H]1O)OCO4 | -12.3% (inactive) |  |
| CC(C)Nc1ncnc2c1ncn2[C@H]1CN(Cc2ccncc2)C[C@@H](CO)O1 | -18.6% (inactive) |  |
| COc1ccccc1-n1nnnc1S(=O)(=O)Cc1ccc(Cl)cc1 |  | 10 µM (active) |
| CC(C)(O)CCC(O)[C@@](C)(O)C1CC[C@]2(O)C3=CC(=O)C4CC(O)C(O)C[C@]4(C)C3CC[C@]12C (some centres undefined) | 19% (inactive) |  |
| O=C(c1csnn1)N1CCC[C@@]2(CCN(c3cccc(-c4ccccc4)c3)C2)C1 | -16.6% (inactive) |  |
| CCOc1ccc(C)cc1S(=O)(=O)NC1CCCCCC1 | 67.9% (inactive) |  |
| CCS(=O)(=O)N1CCN(C(=O)c2cccs2)CC1 | -16.9% (inactive) |  |
| CC(=O)OCC(=O)[C@@]1(O)CCC2C3CCC4=CC(=O)CC[C@@]4(C)[C@]3(F)C(O)C[C@]21C (some centres undefined) | 46.7% (inactive) |  |
| O=c1cnc2cnc(Nc3ccccc3)nc2n1Cc1ccc(F)cc1 | -18.2% (inactive) |  |
| CCOc1ccc(C(=O)Nc2ccc3nc4c(c(Nc5ccccc5OC)c3c2)CCCC4)cc1 | -26% (inactive) |  |
| CNc1nc(-c2ccccc2OC)nc2ccccc12 | -11.7% (inactive) |  |
| Cc1ccc(OCCCC(=O)N2CCOCC2)c(C)c1 | 32.4% (inactive) |  |
| COc1cc(C(=O)NNC(=O)c2ccc(S(=O)(=O)N3CCCCC3)cc2)cc(OC)c1OC | -17.5% (inactive) |  |
| Cc1ccc(S(=O)(=O)c2cn(Cc3ccccc3)c3cc(N4CCCC4)c(F)cc3c2=O)c(C)c1 | -5.03% (inactive) |  |
| CN(c1ccc2nc3ccccc3c(=O)n2n1)C1CCCCC1 |  | 20 µM (active) |
| O=c1c(-c2ccc(F)cc2)nc2cnc(N3CCNCC3)nc2n1Cc1cccs1 | 4.3% (inactive) |  |
| O=C(COC(=O)C1(c2ccc(F)cc2)CCCC1)N1CCNC1=O | -14.5% (inactive) |  |
| COc1cc(SC)ccc1C(=O)Nc1nc(C)cs1 |  | 3.16 µM (active) |

| SMILES | activity change, negative = inhibition | Potency |
| --- | --- | --- |
| CC(C)c1cnc(NC(=O)Cc2ccccc2)s1 | -5.87% (inactive) |  |
| CCC1CN(CCNC(=O)c2ccsc2)Cc2cc(OC)ccc2O1 (centres undefined) | 10.6% (inactive) |  |
| CNc1ccc(-c2nc(-c3ccccc3C)no2)cc1[N+](=O)[O-] | 67.5% (inactive) |  |
| CCc1nn(CC(=O)Nc2cc(C)cc(C)c2)c(=O)c2cc3sccc3n12 | -19% (inactive) |  |
| O=c1c(O)c(Br)ccc2c(Br)c(O)c(O)c(O)c12 | -10% (inactive) |  |
| COc1ccc2[nH]cc(CCNc3ncnc4ccc(-c5ccccc5CN(C)C)cc34)c2c1 | -2.17% (inactive) |  |
| CCc1cccc(C)c1Nc1c(-c2ccc(N(C)C)cc2)nc2ncccn12 | -23.4% (inactive) |  |
| COc1ccc(-c2cc(-c3ccc(F)cc3)nc3c2COc2ccccc2-3)cc1 | -12.8% (inactive) |  |
| Cc1noc(C)c1-c1nc(Nc2ccccc2)c2ccccc2n1 | -12.9% (inactive) |  |
| O=c1c(CN2CCOc3ccc(CN4CCC(Oc5cccnc5)CC4)cc3C2)coc2ccccc12 | -10.3% (inactive) |  |
| Cc1ccc(C)c(N2CCN(C(=O)Cn3nc(C)c4sc5ccccc5c4c3=O)CC2)c1 | -25.3% (inactive) |  |
| COCCNc1cc(-c2c(C)noc2C)ncn1 | -19.3% (inactive) |  |
| CSc1ncnc2c1ncn2CC(=O)C1CCC2C3CCC4=CC(=O)CCC4(C)C3CCC12C (centres undefined) |  | 11.2 µM (active) |
| COc1cccc(-n2cc(C(=O)NCc3cccc(Cl)c3)c3ccccc3c2=O)c1 | 25.5% (inactive) |  |
| COc1cc(=O)n2c(c1C(=O)N(C)Cc1nccs1)CCN(Cc1ccc(Cl)cc1)CC2 | -7.17% (inactive) |  |
| COc1cc(C(=O)Nc2cc(C(F)(F)F)ccc2N2CCOCC2)ccc1O | -19.9% (inactive) |  |
| CCN1CCc2nc3sc(C(=O)Nc4ccccc4OC(F)(F)F)c(N)c3cc2C1 | -10.2% (inactive) |  |
| COc1ccc(OC)c(NC(=O)c2ccc3c(c2)C(=O)N(c2ccc(OC(C)=O)cc2)C3=O)c1 | -19.4% (inactive) |  |
| O=C(O)C1CCCN1S(=O)(=O)c1ccc(Br)cc1 (centres undefined) | -7.27% (inactive) |  |
| CCc1ccc(NC(=O)CN2C(=O)C(c3ccccc3)=NC23CCCCCC3)cc1 | -15.1% (inactive) |  |
| CCCS(=O)(=O)N1CCC(C(=O)NCCCN(C)Cc2ccccc2)CC1 |  | 28.2 µM (active) |
| COc1cccc(-c2nc3ccc(N4CCN(C)CC4)cc3[nH]2)c1 |  | 14.1 µM (active) |
| CC(C)c1nccn1S(=O)(=O)c1cc([N+](=O)[O-])ccc1Cl | -7.03% (inactive) |  |
| COc1ccc(-c2ccc(OC(=O)NC3CCS(=O)(=O)C3)cc2)cc1 (centres undefined) | 0% (inactive) |  |
| O=C(CSc1c2c(nc3ccc(Cl)cc13)CCCC2)NCc1ccco1 |  | 25.1 µM (active) |

| SMILES | activity change, negative = inhibition | Potency |
| --- | --- | --- |
| O=C1NC(=O)N(CCc2ccc(F)cc2)C(=O)/C1=C/C=C/c1ccccc1 |  | 10 µM (active) |
| CCc1ccc(C(=O)NNC(=O)C2CCN(c3ncnc4sc(C)c(C)c34)CC2)cc1 |  | 31.6 µM (active) |
| COC(=O)N1CCC[C@@]2(CCN(C(=O)NC(C)C)C2)C1 | -20.7% (inactive) |  |
| Cc1ccc2nc(COc3ccc(NC(=O)COc4ccccc4F)cc3)cc(=O)n2c1 | -8.25% (inactive) |  |
| O=C1CCN(Cc2ccc(-c3ccccc3)cc2)CCN1Cc1ccccn1 | -22.3% (inactive) |  |
| CCCS(=O)(=O)c1ncc(Cl)c(C(=O)Nc2scc(-c3ccccc3)c2C(=O)OCC)n1 |  | 25.1 µM (active) |
| CC1C(O)CC2C(C(=O)O)=CO[C@@H](O[C@H]3OC(CO)C(O)C(O)C3O)C21 (some centres undefined) | -6.83% (inactive) |  |
| COc1ccccc1CC(=O)Nc1ccc(S(=O)(=O)N2CCCC2)cc1 | -6.62% (inactive) |  |
| COCCn1c(=O)c(CCc2ccccc2)nc2cnc(N3CCNCC3)nc21 | -12.9% (inactive) |  |
| Cc1ccnc(NS(=O)(=O)c2ccc(NC(=O)c3ccc(S(=O)(=O)N(C)C)cc3)cc2)n1 | -8.59% (inactive) |  |
| COc1ccc(N2CCN(C3=NS(=O)(=O)C(c4cccc(Br)c4)=C3C)CC2)cc1 | 19.9% (inactive) |  |
| O=C(CCl)N(Cc1cccc([N+](=O)[O-])c1)c1cccc(Cl)c1 |  | 28.2 µM (active) |
| CCCCCCCCCCOC(=O)Cn1c(COc2cccc(OC)c2)[n+](C)c2ccccc21 |  | 28.2 µM (active) |
| Cc1ccc(NC(=O)COc2coc(CN3CCc4ccccc4C3)cc2=O)cc1Cl | -22.8% (inactive) |  |
| COc1cc2c(cc1OC)[C@@H]1C(=O)c3ccc(O)c(CC=C(C)C)c3OC1CO2 (some centres undefined) | -14.3% (inactive) |  |
| Cc1cccc(C2CC(=O)Oc3c2c(=O)n(C)c2ccccc32)c1 (centres undefined) | 2.33% (inactive) |  |
| Cn1nccc1C(=O)NCC1CCC2(CCN(Cc3c(O)ccc4ccccc34)CC2)O1 (centres undefined) | 29.3% (inactive) |  |
| N#CCCn1cnc2ccccc21 | -16% (inactive) |  |
| C=C1C([C@@]2(C)C(OC(C)=O)CC(=O)O[C@@](C)(COC(C)=O)C2CC(=O)OC)C(OC=O)C(OC(=O)C(O)C(C)CC)[C@]2(C)C(c3ccoc3)CC(=O)C12O (some centres undefined) | -18.7% (inactive) |  |
| Cn1cccc1C(=O)N1CCC2(CC1)CN(c1cccc(-c3ccccc3)c1)C2 | -26.7% (inactive) |  |
| CCC1(C2CCN(Cc3cccnc3)CC2)NC(=O)N(CC2COc3ccccc3O2)C1=O (centres undefined) | -16.1% (inactive) |  |
| O=C(/C(=C/c1cccc(Cl)c1)c1nc2ccccc2[nH]1)c1ccccc1 |  | 7.94 µM (active) |
| Cc1ccn(CCC(=O)N2c3ccccc3CC2C)n1 (centres undefined) | -5.82% (inactive) |  |
| CCc1ccccc1N1CC(c2nc3ccccc3n2CCCCOc2ccccc2)CC1=O (centres undefined) | 0% (inactive) |  |
| O=C(c1ccccc1)c1ccc2nc(N3CCCCC3)c3nncn3c2c1 |  | 10 µM (active) |

| SMILES | activity change, negative = inhibition | Potency |
| --- | --- | --- |
| NCCCCCC(=O)N/N=C/c1ccc2nccnc2c1 | 6.75% (inactive) |  |
| COc1ccc2c(c1)CCc1cnc(-n3ncc(C(=O)NCCN4CCOCC4)c3C)nc1-2 | -7.65% (inactive) |  |
| C=C1O[C@@](CO)(n2cnc3c(N)ncnc32)[C@H](O)[C@@H]1O | 3.35% [at 97.4 µM] (inactive) |  |
| COc1ccc2c(CN3CCN(S(=O)(=O)c4cccs4)CC3)cc(=O)oc2c1 |  | 39.8 µM (active) |
| CCOc1ccc(NC(=O)C2CCCN(C(=O)Nc3ccccc3)C2)cc1 (centres undefined) | 22.4% (inactive) |  |
| COCCn1c(=O)c(CCc2ccccc2)nc2cncnc21 | 14.5% (inactive) |  |
| Cc1cccnc1C(NC(=O)C1CCN(Cc2ccc(Cl)c(Cl)c2)CC1)c1ccc(Cl)cc1 (centres undefined) | -27.1% (inactive) |  |
| CC(=O)c1ccc(NC(=O)CCc2nc(-c3ccc(C)cc3)no2)cc1 | -17.7% (inactive) |  |
| CN1CCN2c3ccccc3Cc3ccccc3[C@@H]2C1 | -8.38% (inactive) |  |
| CCc1cc2c(SCC(=O)Nc3ncc(Cl)c(C)c3Cl)ncnc2s1 | -10.6% (inactive) |  |
| COc1cccc(CNc2nc(NCc3ccccc3OC)nc3ccsc23)c1 |  | 25.1 µM (active) |
| CCCNC(=O)c1ccc(Cn2c(SCC(N)=O)nc3ccccc3c2=O)cc1 | 4.34% (inactive) |  |
| CCCCCCCCCCCC(=O)O[C@H](CC(=O)O)C[N+](C)(C)C | -1.5% (inactive) |  |
| Cc1cccc(-n2c(SCC(N)=O)nc3c(oc4ccccc43)c2=O)c1 | 0% (inactive) |  |
| CN(C)S(=O)(=O)c1ccc(NC(=O)COC(=O)c2n[nH]c3ccccc23)cc1 |  | 22.4 µM (active) |
| COc1ccc2[nH]cc(CCNc3ncnc4ccc(-c5ccc(C(=O)N(C)C)cc5)cc34)c2c1 | 13.8% (inactive) |  |
| O=C(CC(c1cccs1)N1Cc2ccccc2C1=O)Nc1ccc(F)cc1F (centres undefined) | 23.6% (inactive) |  |
| COC(C)C(C(=O)OCC1=CCN2CC[C@H](O)[C@@H]12)C(C)C (some centres undefined) | -2.63% (inactive) |  |
| COc1ccc(N)cc1NC(=O)CN1CCOCC1 | -12.5% (inactive) |  |
| CCCCC/C=C\C/C=C\C/C=C\C=C\[C@H](CCCC(=O)O)OO | -15.4% [at 0.463 µM] (inactive) |  |
| Cc1ccc(C(=O)N/C(=C\c2ccco2)C(=O)NC2CCS(=O)(=O)C2)cc1 (centres undefined) | -14.2% (inactive) |  |
| c1ccc(-c2cnc(CN3CCN(c4ccccc4)CC3)o2)cc1 | 7.04% (inactive) |  |
| O=C(O)c1c(CNCc2cccc(F)c2)c2ccccc2n1Cc1ccccc1 | 25% (inactive) |  |
| Cc1c(-c2cccc(NC(=O)C(C)(C)C)c2)nc2ncccn12 | -13.9% (inactive) |  |

Reference: PubChem BioAssay AID1159524 (National Center for Advancing Translational Sciences (NCATS), 2015)
